Source: PubChem BioAssay
This is one part of a sample in which hits are shown more often than they occur.
Pf Dd2 growth: blocks in vitro growth of P. falciparum Dd2; P. falciparum Dd2 growth, SYBR Green, 72 h; Potency, µM (doses to about 28.9 µM), for the others: at the highest dose activity, negative = inhibition, most hits filed as inhibitors; 120,000 tested, 4.3% active; active = well fitted inhibition curve with a large enough effect;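 also: plate controls were DMSO vehicle for no effect and reference drug for full effect; nearly all actives have a fitted effect of over 65% in size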
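Infected erythrocytes (Dd2, 0.3% parasitemia, 2.5% hematocrit final) are added to compound in RPMI-1640/Albumax II medium, grown 72 h at 37C in low oxygen, then lysed with saponin/Triton-X containing SYBR Green and read by fluorescence.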
* marks the source's active call; other numbers are inactive results; i = inactive; [ ] = another dose, or the depositor's remark. Potency is read from the fitted curve at half-maximal effect.

SMILES	Pf Dd2 growth
CCc1ccc(CNC(=O)CCc2conc2-c2cccc(C)c2)cc1	-9%
O=C1[C@@H]2C[C@@H](CN2C(=O)C2CC2)Oc2ccccc2N1Cc1ccccc1	i
CN(Cc1ccccc1C(F)(F)F)Cc1cccn1C	16%[44.1 µM]
Cc1ccc(CN2CC[C@@H]3[C@H]2C(=O)NC[C@H](CCC(=O)NCc2cccs2)N3C)cc1	4%
O=C(c1cccnc1)N1CC2CC(C1)[C@H]1CCCC(=O)N1C2 (stereo not given in full)	4%
COC(=O)[C@@H]1Cc2c([nH]c3ccccc23)[C@@H]2C[C@@H](NCCNC(C)=O)C[C@@H](c3cccc(Cl)c3)N12	11µM*
Cc1cccc(NC(=O)COc2ccc3oc4c(c3c2)CCCC4)c1	33%
C[C@]1(CO)[C@H]2Cc3sc(NC(=O)c4c(F)cccc4F)nc3[C@@H](CC(=O)NC3CCCC3)[C@]2(C)CC[C@H]1O	5µM*
CC(C)(Oc1nn(CCN2CCOCC2)c2ccccc12)C(=O)NCc1ccccc1	11µM*
O=C1COCC2(CN1Cc1cccc(OC(F)(F)F)c1)CN(C(=O)C1CCOCC1)C2	-22%
O=C(c1ccc(Cl)cc1)N1CCC(n2cc(-c3nc(-c4ccccc4)no3)nn2)C1 (stereo not given)	-17%
Cc1ccc(OCC(=O)Nc2ccc3nc(Nc4cccc(Cl)c4)cc(C)c3c2)cc1	36%
O=C1Nc2ccc(-c3ccccc3F)cc2C(=O)N2CCN(C(=O)COc3ccccc3)C[C@H]12	-14%
COc1ccc(-c2noc(CC3CCN(C(=O)c4cc(F)cc(F)c4)CC3)n2)cc1	-26%
CO[C@@H]1COCC[C@H]1NC(=O)c1cccc(Oc2ccccc2)c1	-13%
COc1cc(C(=O)N2CCC(C(=O)O)(n3cccn3)CC2)ccc1F	-9%
COCc1c(C(=O)N[C@H](c2ccc(OC)nc2)C2CC(O)C2)noc1C (stereo not given in full)	1%
Cc1cn2nc(C(=O)NCCc3cccs3)cc2c(N2CCCC2)n1	7.1µM*
CS(=O)(=O)c1ccc(OCC2(CNCc3cccc(C(F)(F)F)c3)C[C@@H](O)[C@@H](O)C2)cc1 (stereo not given in full)	i
Cn1cccc1CN1CCCN(S(C)(=O)=O)C(c2ccccc2)CC(=O)NCC1 (stereo not given)	-9%
COCCN(CCOC)CC[C@@H]1CC[C@H](O)[C@@H](C(=O)N2CCOCC2)O1	4%[44.1 µM]
CCOC(=O)c1c(C)[nH]c(CCC(=O)NCc2ccc(F)cc2)c1C	-14%
c1ccc(C2=NOC3(CCN(CC4CC4)CC3)C2)cc1	-28%[44.1 µM]
O=C(NCCc1ccccc1)c1ccc2c(c1)N(Cc1ccccc1F)C(=O)c1ccccc1S2=O (stereo not given)	i
Cc1ncsc1C(=O)N1CC(CNC(=O)C2CCOCC2)C2(C1)CN(c1ccccc1)C2 (stereo not given)	-7%
SMILES	Pf Dd2 growth
C=CCN(C)C(=O)C[C@@H]1c2nc(NC(=O)COC)sc2C[C@@H]2[C@](C)(CO)[C@H](O)CC[C@]21C	-8%
COc1ccc(S(N)(=O)=O)cc1C(=O)N1CCC2(CCCN(C)C2=O)C1 (stereo not given)	1%
O=C(c1ccccc1)N1CCCN(c2cc(-c3ccc(Cl)cc3)[nH]n2)CC1	0%
Cc1cc(CN2CCC3(C2)C(=O)N(Cc2ccccc2)c2ccccc23)no1 (stereo not given)	-23%
CN(C)c1nc(-c2ccncc2)nc2c1CCN(C(=O)c1ccc(=O)[nH]c1)C2	-16%
CCc1ccc(C(=O)CC2(O)C(=O)N(Cc3ccc(C)cc3)c3ccccc32)cc1 (stereo not given)	-22%
CC(C)(C)OC(=O)N1CCC(c2c(C(=O)N3CCN(c4ccccc4F)CC3)cnn2-c2ccccc2Cl)CC1	13µM*
COCCNC(=O)C[C@@H]1C[C@H]2O[C@H](CNC3CCC3)[C@@H](O)[C@H]2O1	1%[44.1 µM]
COc1cc(CNCc2c(C(=O)O)c(C)n(Cc3cccc(Cl)c3)c2C)cc(OC)c1OC	0%
O=C([C@@H]1C[C@H](Oc2cccnc2)CN1C(=O)c1ccccn1)N1CCCC1	11%
Cc1cnc(C(=O)N2CCC3(CC2)CC(N(Cc2ccc(F)cc2)C2CC2)CCO3)cn1 (stereo not given)	-6%
Cc1ccc(CNC(=O)Cn2c(-c3cccs3)cc3cc(Cl)ccc32)cc1	-10%
CC[C@H]1CN(C(=O)Nc2cccc(C(F)(F)F)c2)CC[C@H]1CC(=O)NCc1ccc(F)cc1	i
COc1ccc(CNC(=O)CC[C@@H]2CNC(=O)[C@@H]3C[C@H](NCc4ccccn4)CN23)cc1	17%
CCn1nnc2cc(C(=O)Nc3cccc(C(F)(F)F)c3)ccc21	-5%
Cc1cn2nnc(C(=O)NC3CCCCCCC3)c2c(=O)[nH]1	7.9µM*
COc1cccc(CCC(=O)NC(C)C(=O)N2CCN(c3ccccn3)CC2)c1 (stereo not given)	i
C[S+](=O)([O-])N1CC2(CCCN2CC2CCCCC2)Cc2ccccc21 (stereo not given)	8.9µM*
CCOC(=O)c1c(C)oc2nc(C)nc(NCCc3ccc(OC)c(OC)c3)c12	-25%
COc1ccc2c(c1)nc1n2[C@@H](CN(Cc2nccs2)Cc2nccs2)COC1	-25%[44.1 µM]
COc1ccc(-c2noc(N3CCC(C(=O)N4CCN(c5cccc(C)c5C)CC4)CC3)n2)cc1	32%
COc1ccc(CN2CC3(CCN(S(=O)(=O)C(C)C)CC3)C2=O)cc1	-20%
COc1ccc(CCN2C(=O)O[C@@H]3CN(C(=O)NCc4ccccc4)C[C@@H]32)cc1	-9%
COC(=O)c1cccc(C(=O)N2CCC(Cc3nc(-c4ccc(F)cc4)no3)CC2)c1	10µM*
COc1ccccc1N1CCCc2ncc(C(=O)N3CC[S+](=O)([O-])CC3)cc21	58%[44.1 µM]
SMILES	Pf Dd2 growth
CCC(C)OC(=O)/C(C#N)=C\c1ccc(-c2ccccc2Cl)o1 (stereo not given)	79%
CCOc1ccc(Cn2c(CNS(=O)(=O)c3c(C)cc(C)cc3C)nc3cccnc32)cc1	i
Cc1cccc(CN2CCn3c(nnc3[C@@H]3C[C@@H](O)CN3Cc3ccccc3)C2)c1	-7%
CC(C)(C)C(=O)N1CCC2(CC1)Cc1ccccc1NC2=O	-8%[44.1 µM]
O=C(Nc1cc(Cl)ccc1Cl)c1ccc2c(c1)N(Cc1cccc(Cl)c1)C(=O)c1ccccc1S2=O (stereo not given)	4µM*
CC(C)C1c2nccn2CCCN1C(=O)Cn1c(=O)oc2ccccc21 (stereo not given)	-19%
COCCN1CCOC[C@H]2CCN(C(=O)c3ocnc3C)C[C@H]21	-11%
Cc1cccc(-c2nocc2CCC(=O)NCc2cccs2)c1	i
